{"source": "paper PMC6664820", "about": "“Novel natural and synthetic inhibitors of solute carriers SGLT1 and SGLT2” (Pharmacology Research & Perspectives, 2019)", "note": "Among all 1,900 compounds or so, about 40 (2%) showed an effect of 50% or more. Only a selection was taken, and strong results are over-represented in it overall.", "data": [{"biological_target": "human SGLT1 (hSGLT1) (human, UniProt P13866)", "sequence (P13866 whole entry, looked up)": "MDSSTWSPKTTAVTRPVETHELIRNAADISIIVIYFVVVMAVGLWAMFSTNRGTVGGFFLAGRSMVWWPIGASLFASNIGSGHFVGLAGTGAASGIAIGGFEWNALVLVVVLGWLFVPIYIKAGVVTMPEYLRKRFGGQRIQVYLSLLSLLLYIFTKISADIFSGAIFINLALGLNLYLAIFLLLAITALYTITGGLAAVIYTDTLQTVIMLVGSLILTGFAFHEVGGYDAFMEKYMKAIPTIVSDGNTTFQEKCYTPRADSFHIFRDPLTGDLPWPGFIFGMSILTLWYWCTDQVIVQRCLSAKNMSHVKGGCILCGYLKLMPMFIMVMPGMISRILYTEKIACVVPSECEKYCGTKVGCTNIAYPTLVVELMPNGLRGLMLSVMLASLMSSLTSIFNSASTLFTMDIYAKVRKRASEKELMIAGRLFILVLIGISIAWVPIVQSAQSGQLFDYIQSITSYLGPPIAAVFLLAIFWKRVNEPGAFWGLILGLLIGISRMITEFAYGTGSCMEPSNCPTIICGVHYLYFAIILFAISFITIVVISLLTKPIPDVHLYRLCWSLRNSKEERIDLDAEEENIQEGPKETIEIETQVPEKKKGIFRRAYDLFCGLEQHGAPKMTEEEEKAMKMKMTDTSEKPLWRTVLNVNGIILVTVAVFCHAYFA", "experiment": "primary screen, percent of control activity; higher = less effect of the substance", "set-up": "single well", "details": "50 µM", "description": "Two days before the assay, CHO‐wild type and CHO‐hSGLT1 cells were seeded in maintenance medium at 25 000 cells/well in clear‐bottom black 96‐well cell culture plates. Before the assay, cells were washed 3 times with 150 μL/well D‐glucose free DMEM with 0.3% (w/v) BSA. Library compounds at 50 μmol/L (singlicate) prepared in D‐glucose free DMEM with 160 μmol/L 1‐NBD‐glucose and 0.3% (w/v) BSA and negative controls (triplicate) were added at 100 μL/well and placed in a humidified incubator at 37°C with 5% CO2 for 90 minutes. Next, cells were washed 3 times with DMEM with 0.3% (w/v) BSA (150 μL/well). Care was taken to remove all medium after the last wash. Finally, 1‐NBD‐glucose was extracted from the cells by adding 10 μL/well isopropanol and orbital shaking for 5 minutes at 600 rpm, followed by incubation in the dark for 30 minutes. Fluorescence was measured on a Tecan Infinite M200 Microplate Reader (Tecan, Männedorf, Switzerland) with excitation at 445 nm and emission at 525 nm. The amount of 1‐NBD‐glucose taken up by the CHO‐wild type or CHO‐hSGLT1 cells in the presence or absence of test compounds was interpolated from 1‐NBD‐glucose calibration standards. The background uptake by CHO‐wild type was subtracted from the uptake by CHO‐hSGLT1. Background corrected uptake with test compound was expressed as a percentage of corrected uptake without test compound.", "units": {"NORMALIZED SGLT1 ACTIVITY (%)": "%"}, "values": [{"smiles": "COc1ccc(C(c2ccc(OC)cc2)C(Cl)(Cl)Cl)cc1", "NORMALIZED SGLT1 ACTIVITY (%)": 42}, {"smiles": "O=c1ccc2cc(O)c(O)cc2o1", "NORMALIZED SGLT1 ACTIVITY (%)": 134}, {"smiles": "COc1cc2c(cc1O)C(Cc1ccc(O)cc1)N(C)CC2", "note": "(centres unmarked)", "NORMALIZED SGLT1 ACTIVITY (%)": 89}, {"smiles": "CC(C)CCCC(C)[C@H]1CCC2C3C(=O)C=C4C[C@@H](O)CC[C@]4(C)C3CC[C@@]21C", "note": "(some centres unmarked)", "NORMALIZED SGLT1 ACTIVITY (%)": 95}, {"smiles": "Cl.Cl.NNCc1cccc(O)c1", "NORMALIZED SGLT1 ACTIVITY (%)": 149}, {"smiles": "Oc1c(I)cc(I)c2cccnc12", "NORMALIZED SGLT1 ACTIVITY (%)": 97}, {"smiles": "CNC(C)[C@@H]1CC[C@@H](N)[C@@H](OC2[C@@H](N)C[C@@H](N)[C@H](OC3OC[C@](C)(O)[C@H](NC)[C@H]3O)[C@H]2O)O1.O=S(=O)(O)O", "note": "(some centres unmarked)", "NORMALIZED SGLT1 ACTIVITY (%)": 95}, {"smiles": "OC[C@H]1O[C@@H](n2cnc3c(NCc4ccco4)ncnc32)[C@H](O)[C@@H]1O", "NORMALIZED SGLT1 ACTIVITY (%)": 142}, {"smiles": "O=C1c2ccccc2C(=O)C1c1ccccc1", "NORMALIZED SGLT1 ACTIVITY (%)": 111}, {"smiles": "CCCCCCCCCN1C[C@H](O)[C@@H](O)[C@H](O)[C@H]1CO", "NORMALIZED SGLT1 ACTIVITY (%)": 83.2}, {"smiles": "OCCN1CCN(CCCN2c3ccccc3Sc3ccc(Cl)cc32)CC1", "NORMALIZED SGLT1 ACTIVITY (%)": 17}, {"smiles": "C[C@H]1CC2C3CCC4=CC(=O)C=C[C@]4(C)[C@@]3(F)[C@@H](O)C[C@]2(C)[C@@]1(O)C(=O)CO", "note": "(some centres unmarked)", "NORMALIZED SGLT1 ACTIVITY (%)": 241}, {"smiles": "COc1cc(S(C)=O)ccc1-c1nc2cccnc2[nH]1", "note": "(centres unmarked)", "NORMALIZED SGLT1 ACTIVITY (%)": 237}, {"smiles": "Cc1c(O)c(C(=O)CC(C)C)c2oc3c(C(=O)CC(C)C)c(O)c(C)c(O)c3c2c1O", "NORMALIZED SGLT1 ACTIVITY (%)": 107}, {"smiles": "O=c1c(O)cccc2cc(O)c(O)c(O)c12", "NORMALIZED SGLT1 ACTIVITY (%)": 137}, {"smiles": "Cl.Cl.N=C(NCCCCCCNC(=N)NC(=N)Nc1ccc(Cl)cc1)NC(=N)Nc1ccc(Cl)cc1", "NORMALIZED SGLT1 ACTIVITY (%)": 25}, {"smiles": "C=C1C(C2(C)C=CC(=O)C(C)(C)C2CC(=O)OC)CC[C@@]2(C)[C@H](c3ccoc3)OC(=O)C3OC132", "note": "(some centres unmarked)", "NORMALIZED SGLT1 ACTIVITY (%)": 86}, {"smiles": "O=C1CN(/N=C/c2ccc(-c3ccc([N+](=O)[O-])cc3)o2)C(=O)[N-]1.[Na+]", "NORMALIZED SGLT1 ACTIVITY (%)": 103}, {"smiles": "CC1(C)NC(=O)N(c2ccc([N+](=O)[O-])c(C(F)(F)F)c2)C1=O", "NORMALIZED SGLT1 ACTIVITY (%)": 222}, {"smiles": "COc1cc(O)c(C(=O)c2ccccc2)cc1O", "NORMALIZED SGLT1 ACTIVITY (%)": 235}, {"smiles": "Cl.OC(CCN1CCCC1)(c1ccccc1)C1CCCCC1", "note": "(centres unmarked)", "NORMALIZED SGLT1 ACTIVITY (%)": 45}, {"smiles": "CC(=O)Oc1cc2c(c(C)c1OC(C)=O)CC1OC13[C@@]2(C)CC[C@@]1(C)C2C[C@](C)(C(=O)O)CC[C@]2(C)CC[C@]31C", "note": "(some centres unmarked)", "NORMALIZED SGLT1 ACTIVITY (%)": 204}, {"smiles": "CCN1CCCC(OC(=O)C(c2ccccc2)c2ccccc2)C1.Cl", "note": "(centres unmarked)", "NORMALIZED SGLT1 ACTIVITY (%)": 90}, {"smiles": "Cc1cc(O)c2c(c1O)C(=O)c1c(O)cc(C)c(O)c1C2=O", "NORMALIZED SGLT1 ACTIVITY (%)": 127}, {"smiles": "O=C(O)Cc1nn(Cc2ccc(Br)cc2F)c(=O)c2ccccc12", "NORMALIZED SGLT1 ACTIVITY (%)": 180}, {"smiles": "ClC1=C(Cl)C2(Cl)C3C4C=CC(C4)C3C1(Cl)C2(Cl)Cl", "note": "(centres unmarked)", "NORMALIZED SGLT1 ACTIVITY (%)": 96}, {"smiles": "CCCCN1CCCCC1C(=O)Nc1c(C)cccc1C.Cl", "note": "(centres unmarked)", "NORMALIZED SGLT1 ACTIVITY (%)": 42}, {"smiles": "CCCc1ncc(C[n+]2ccccc2C)c(N)n1.Cl.[Cl-]", "NORMALIZED SGLT1 ACTIVITY (%)": 87}, {"smiles": "CNC(C)[C@H](O)c1ccccc1.Cl", "note": "(some centres unmarked)", "NORMALIZED SGLT1 ACTIVITY (%)": 106}, {"smiles": "C[N+](C)(C)CCO.[Cl-]", "NORMALIZED SGLT1 ACTIVITY (%)": 97}, {"smiles": "C[C@H]1OC(n2cc(F)c(=O)[nH]c2=O)C(O)[C@@H]1O", "note": "(some centres unmarked)", "NORMALIZED SGLT1 ACTIVITY (%)": 112}, {"smiles": "CC(=O)O[C@@H]1CC2C(C)(C)C(=O)C3OC3[C@]2(C)C2CC[C@@]3(C)[C@H](c4ccoc4)OC(=O)C4OC43[C@@]21C", "note": "(some centres unmarked)", "NORMALIZED SGLT1 ACTIVITY (%)": 138}, {"smiles": "CC(C)CC(N(C)C)C1(c2ccc(Cl)cc2)CCC1.Cl", "note": "(centres unmarked)", "NORMALIZED SGLT1 ACTIVITY (%)": 28}, {"smiles": "CC(C)=CCOc1c2occc2cc2ccc(=O)oc12", "NORMALIZED SGLT1 ACTIVITY (%)": 161}, {"smiles": "CC1(C)CC[C@@]2(C(=O)O)C(C1)C1=CCC3[C@@]4(C)CC[C@H](O)C(C)(C)C4CC[C@@]3(C)[C@]1(C)C[C@@H]2O", "note": "(some centres unmarked)", "NORMALIZED SGLT1 ACTIVITY (%)": -6}, {"smiles": "Cc1cc(O)c2c(c1)C(=O)c1cc(O)cc(O)c1C2=O", "NORMALIZED SGLT1 ACTIVITY (%)": 118}, {"smiles": "O=C1CN(/N=C/c2ccc([N+](=O)[O-])o2)C(=O)N1", "NORMALIZED SGLT1 ACTIVITY (%)": 159}, {"smiles": "COc1cc(OC)c(OC)cc1C=O", "NORMALIZED SGLT1 ACTIVITY (%)": 189}, {"smiles": "CN(C)CCCN1c2ccccc2Sc2ccc(C(F)(F)F)cc21.Cl", "NORMALIZED SGLT1 ACTIVITY (%)": 62}, {"smiles": "COc1ccc(C(=O)c2ccccc2O)c(O)c1", "NORMALIZED SGLT1 ACTIVITY (%)": 111}, {"smiles": "CC(C)CCCC(C)[C@H]1CCC2C3CC=C4C[C@@H](O)CC[C@]4(C)C3CC[C@@]21C", "note": "(some centres unmarked)", "NORMALIZED SGLT1 ACTIVITY (%)": 120}, {"smiles": "CNC[C@@H](O)c1ccc(O)c(O)c1.O=C(O)C(O)C(O)C(=O)O", "NORMALIZED SGLT1 ACTIVITY (%)": 105}, {"smiles": "CCC(CCC(C)[C@H]1CCC2C3CC=C4C[C@@H](O)CC[C@]4(C)C3CC[C@@]21C)C(C)C", "note": "(some centres unmarked)", "NORMALIZED SGLT1 ACTIVITY (%)": 106}, {"smiles": "C[C@H]1[C@H](C)CC[C@]2(C(=O)O)CC[C@]3(C)C(=CC[C@@H]4[C@@]5(C)CC[C@H](O)C(C)(C)[C@@H]5CC[C@]43C)[C@H]12", "NORMALIZED SGLT1 ACTIVITY (%)": 84}]}]}
